# Screening results deposited in PubChem BioAssay by The Scripps Research Institute Molecular Screening Center.
# The list is not random: actives were taken first. Their share in the collection is about 3.4%.
# FBW7 act: FBW7 E3 ligase activators, primary screen, biochemical, AlphaScreen, human | F-box/WD repeat-containing protein 7 (Homo sapiens), Q969H0 | AlphaScreen FBW7–phospho-cyclin E peptide binding, activator screen | normalized activity (activation), % at 26.1 µM | 650,000 tested, 0.13% active; in the data active means normalized activity above about 1.9%;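 further: purified mutant Fbw7 with reduced substrate affinity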
# TEAD-YAP block: TEAD-YAP interaction inhibition, primary screen, TEAD-YAP interaction inhibitor project, luminescence, HEK-TIYL cells; TEAD-Gal4/YAP UAS-luciferase luminescence; inhibition, % at 9.12 µM; 640,000 tested, 1.4% active; in the data active means inhibition above about 32%;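 further: 0% = median of test compound wells and 100% = reference inhibitor wells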
# MITF inh: MITF inhibitors, primary screen, biochemical, AlphaScreen, human; AlphaScreen MITF homodimerization, bead proximity signal; 650,000 tested, 0.91% active; inhibition, % at 2.6 µM; Microphthalmia-associated transcription factor (Homo sapiens), O75030; AID 1259374, 2018; in the data active means inhibition above about 50%;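 further: 0% = vehicle wells with protein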
# GPR151 ag: activators of human GPR151, primary screen, cell-based, PathHunter beta-arrestin, luminescence; G-protein coupled receptor 151 (Homo sapiens), Q8TDV0; PathHunter beta-arrestin GPR151 cells; activation, % at 11.2 µM; 650,000 tested, 1% active; in the data active means activation above about 4.9%;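 further: 0% = median of compound wells and 100% = cells with positive control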
# Target sequence (Q8TDV0 whole entry, looked up): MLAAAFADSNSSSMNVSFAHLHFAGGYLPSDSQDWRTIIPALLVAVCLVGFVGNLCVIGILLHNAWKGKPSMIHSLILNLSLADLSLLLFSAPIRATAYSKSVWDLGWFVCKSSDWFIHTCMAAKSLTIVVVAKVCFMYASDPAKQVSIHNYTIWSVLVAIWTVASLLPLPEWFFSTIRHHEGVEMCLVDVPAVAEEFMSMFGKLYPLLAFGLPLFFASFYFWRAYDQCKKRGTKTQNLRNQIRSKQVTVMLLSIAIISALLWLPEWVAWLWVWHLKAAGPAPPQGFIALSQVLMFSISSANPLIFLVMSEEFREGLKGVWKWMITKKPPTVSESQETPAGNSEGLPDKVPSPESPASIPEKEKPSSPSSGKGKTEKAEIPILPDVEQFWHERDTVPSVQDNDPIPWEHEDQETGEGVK
# GPR151 confirm: GPR151 activators, triplicate retest, confirmation, cell-based, PathHunter beta-arrestin, luminescence. shares compounds with GPR151 ag. GPR151 PathHunter beta-arrestin cells, 90 min; % of EA-reagent control over plate median. activation, % at 11.2 µM. 6,700 tested, under 10 active. AID 1508609, 2020;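 active means mean percent activation across replicates above the confirmation screen cutoff of 4.91%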
# GPR119 counter: GPR119 activators in beta-arrestin cells, counter-screen for GPR151 activator project, cell-based, PathHunter beta-arrestin, luminescence, triplicate; shares compounds with GPR151 ag; 90 min; 0 = compound-well median, 100 = enzyme-acceptor control; activation, % at 11.2 µM; 6,700 tested, 0.3% active; AID 1508611, 2020;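 active means mean percent activation in the counterscreen above 29.09%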;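 further: counterscreen on off-target GPR119 to flag nonselective hits from the GPR151 activator screen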
# An asterisk follows results filed as active; . = no result given; ! = not confirmed by another sample.
SMILES,FBW7 act,TEAD-YAP block,MITF inh,GPR151 ag,GPR151 confirm,GPR119 counter
O=S(=O)(CCc1nc2ccccc2o1)c1ccc(Br)cc1,1,1,9,0,.,.
O=C(/C=C/c1cccc([N+](=O)[O-])c1)/C=C/c1ccco1,0,-1,7,1,.,.
CC(=O)NC1C(Oc2cc(C)ccc2C)OC(CO)C(O)C1O (stereo not given),0,3,-17,5.8*,0,0
C[C@H](CN)Oc1ncccc1C(=O)Nc1ccc2[nH]ncc2c1,0,1,-9,5.7*,-1,4
Cc1nonc1CC(=O)N1CCCC(CCC(=O)N(C)CCc2ccccn2)C1 (stereo not given),0,12,10,7.7*,0,-3
COC(=O)c1ccc(NC(=O)c2c(NCc3ccc(C)o3)sc3c2CCCC3)cc1,0,-7,14,8.1*,1,0
COC(=O)c1ccc2c(c1)N=C(C)c1cc(C)ccc1S2,0,-8,6,-1,.,.
CC(C)(Sc1cc(C(C)(C)C)c(O)c(C(C)(C)C)c1)Sc1cc(C(C)(C)C)c(O)c(C(C)(C)C)c1,0,-3,2,11*!,0,4
CC(C)C(CCC(=O)NC1CCCCC1)C(=O)O (stereo not given),0,2,16,1,.,.
Cc1ccc(CN2CCCC(CO)C2)c(C)c1 (stereo not given),0,-5,-6,3,.,.
O=[N+]([O-])c1ccc(-c2nsc3c(N4CCCC4)ncnc23)cc1,0,-25,18,1,.,.
O=C(CSc1ccc(Br)cc1)Nc1ccc([N+](=O)[O-])cc1,0,13,6,6.4*,1,-14
Cc1c(-c2ccccc2)c(=O)oc2cc(OCC#N)ccc12,0,11,-3,6.5*,0,8
COc1ccc(S(=O)(=O)Nc2ccc3oc4c(c3c2)CCCC4)cc1[N+](=O)[O-],0,10,-4,6.4*,0,1
COc1cccc(N2C[C@@H]3C[C@@H](c4cn[nH]c4-c4cccc(F)c4)N4CCC[C@@]34C2=O)c1,0,-4,-1,-1,.,.
O=C1CCC(=O)N1c1ccc(CSc2nnnn2C2CCCCC2)cc1,1,-6,-2,6.9*,0,-4
COc1ccc(S(=O)(=O)NCCCCCC(=O)O)cc1C(=O)O,0,0,10,8.8*,1,-3
C=CCn1c(SCC2OCCO2)nc2cc(C(=O)NCC3CCCO3)ccc2c1=O (stereo not given),0,15,25,0,.,.
C[C@@H](O)CCC[C@H](O)/C=C/C1=C(C/C=C\CCCC(=O)O)C(=O)CC1,.,.,0,-1,.,.
CCc1ccccc1Nc1nncc(=O)[nH]1,0,11,-1,7.2*,-2,-10
COc1ccccc1C(=O)NCCC(=O)O,0,-2,5,1,.,.
Cc1ccc(NC2OC(CO)C(O)C(O)C2O)cc1C (stereo not given),0,12,1,1,.,.
CC(=O)C1=C(C)N(Cc2ccccc2)C(=O)N[C@H]1c1cccc(F)c1,0,.,27,6.9*,0,8
COc1ccccc1N1CCN(C(=O)CN(c2cc(C)cc(C)c2)S(C)(=O)=O)CC1,0,6,15,6.4*,0,0
Fc1ccc(/C=N/Nc2nc3ccccc3s2)cc1,0,-64,3,7.0*,-1,4
COc1ccccc1C(=O)Nc1ccc2nc(N3CCN(c4ncccn4)CC3)cc(C)c2c1,0,25,-7,0,.,.
Oc1ccc(C(c2ccc(O)cc2)c2ccc(F)cc2)cc1,0,7,6,7.7*,-1,20
O=C(NCCN1CCOCC1)C1CCN(c2ccc(NCc3cccnc3)nn2)CC1,0,9,4,6.1*,0,4
CCOc1ccc(/C=C2\SC(=S)N(C(C)C(=O)O)C2=O)cc1 (stereo not given),0,-9,-1,11*,1,7
